Here are results for 103 compounds from ChEMBL document CHEMBL4513216, “Probing the Open Global Health Chemical Diversity Library for Multistage-Active Starting Points for Next-Generation Antimalarials” (ACS Infect Dis, 2020).

The campaign covered roughly 69,000 compounds. About 8,600 (12%) showed an effect of 50% or more. The full list was thinned out, with strong results kept by preference.

This assay deals with Plasmodium berghei. Nature of the assay: Screen against P. berghei liver stage (PbLuc), transformed with Luciferase, at 10uM. The class given is functional, HepG2. As to conditions: tested at 10 uM.
As for `CC(C)CNC(=O)C1(Cc2ccccc2-c2cccs2)CCNC1` (stereo not drawn), the INHIBITION amounted to 14.7%. The result for `CCS(=O)(=O)N1CCC(NC(=O)c2cc(C(C)C)ccc2O)CC1` reads -7.1%.

Consider `Cn1cc(C2CC(=O)NC23CCN(Cc2ccncc2)CC3)cn1` (stereo not drawn), for which the INHIBITION is on record as -16.2%. Take `CCCS(=O)(=O)NCC(O)c1c(Cl)cccc1Cl` (stereo not drawn): the INHIBITION worked out at 0.87%. Take `CCC(=O)N1CCC2(CC1)CC(CC(N)=O)c1ccc(F)cc12` (stereo not drawn): the INHIBITION is -26.5%. The result for `c1csc(-c2noc(CCCN3CCCC3Cn3cccn3)n2)c1` (stereo not drawn) reads 39.8%; that for `O=C(C1CCCO1)N1CCC(O)(Cn2ccc3ccncc32)CC1` (stereo not drawn), -45.4%.

Turning to `C[C@H]1CN(C)C[C@@]12COCCN(C(=O)Cc1ccccc1)C2`, the INHIBITION came to -21.7%. Regarding `CCS(=O)(=O)N1Cc2ccccc2CC1C(=O)OCc1cc(C)no1` (stereo not drawn), the INHIBITION was found to be 60.2%. The result for `Cn1ccnc1CN1CCN(CCOc2ccccc2F)CC1` reads 7.27%.

For the compound `O=C(c1ccco1)N1C[C@H]2CCCN(CC3CC3)[C@H]2C1`, the INHIBITION was 25.5%.

Turning to `COc1cccc(S(=O)(=O)CCN2CCCN(C(C)=O)CC2)c1`, the INHIBITION came to 45.8%. The value for `Cc1cnn(CC2CCCN2c2ncnc3ccsc23)c1` (stereo not drawn) was 47.7%. The value for `CCn1c(N)nc2cc(C(=O)NCc3cccc(C)c3C)cnc21` was -25.7%.

As for `CN1CC2(CCCN(C(=O)Cc3cccc(O)c3)C2)OC1=O` (stereo not drawn), the INHIBITION was 16.3%. The value for `Cc1nccn1C1CCCN(C(=O)c2cccc(-n3cccc3)c2)C1` (stereo not drawn) was 43.2%; that for `O=C1NC2(CCN(C(=O)CN3CCOCC3)CC2)Nc2ccc(Cl)cc21` was 23.75%; that for `CCNC(=O)[C@@H]1C[C@@H](N)CN1C(=O)Cc1cc(C)ccc1C` was 11.2%. The result for `CC(C)Cc1noc(CN2CCN(CCOc3ccc(Cl)cc3)CC2)n1` reads 79.9%. With `COc1ccc(Cn2ccnc2)cc1F`, the INHIBITION was determined as -20.7%. The result for `CN(C)C(=O)CN1CCc2ncnc(NC3CCC3)c2CC1` reads 72.9%; that for `O=C(Cn1cccn1)NCC(c1cccs1)N1CCCC1` (stereo not drawn), 28%. The value for `COc1cccc2ccc(N3CCC(O)(c4ccc(C)cn4)CC3)nc12` was -44.2%; that for `Cc1ccc(CC(=O)N2CC[C@@H]3CN(CCN(C)C)CCO[C@@H]3C2)cc1` was 47.8%; that for `CC(=O)c1ccc(S(=O)(=O)Nc2cnn(C3CCOCC3)c2)cc1` was -24.1%. The value for `CCc1cnc(NCCCN2CCC(O)CC2)nc1` was -52.7%. Take `Cc1noc2nc(C3CCN(Cc4ccncc4)CC3)cc(C(F)F)c12`: the INHIBITION is 44.9%. The result for `CN(C)c1cc(C(=O)N2CCCC2)ccn1` reads -4.567%; that for `Cc1nc(CN2CCO[C@@H]3CN(Cc4ccsc4)C[C@@H]3C2)cs1`, 22.5%. Regarding `NCC1Cc2cc(-c3nccc(N4CCC(O)CC4)n3)cc(F)c2O1` (stereo not drawn), the INHIBITION came to 20.5%. The value for `CC(=O)c1cc(C(=O)N2CCN(C)Cc3ccccc32)n(C)c1` was -94.3%.

`CN(C)c1cc(C2CCCN(Cc3cnn(C)c3)C2)ccn1` (stereo not drawn): the INHIBITION is 3.85%. The value for `Cc1cc(N2CCC(NC(C)Cc3ccsc3)CC2)nc(C)n1` (stereo not drawn) was 27.9%.

With `CNC(=O)C1CN(Cc2c[nH]cn2)CCN(C2CCOCC2)C1` (stereo not drawn), the INHIBITION came out at 25.6%. The value for `COc1ccc(Cl)cc1-n1nc(C2CCCC2)nc1Cn1cnnn1` was 70.4%; that for `Cc1ccc(CN2Cc3nnn(C)c3C(COCC(=O)N(C)C)C2)s1` (stereo not drawn) was 42.1%.

For the compound `O=C(CSCC1CC1)N1CCCN(c2ccc(F)cc2)CC1`, the INHIBITION came to 59.4%. As for `c1cnc(N2CCCC(c3cncc(-n4ccnc4)n3)C2)nc1` (stereo not drawn), the INHIBITION worked out at 15.9%. The result for `COc1ccnc(N2CCCN(c3nc(C4CC4)ns3)CC2)n1` reads 77.6%. Turning to `O=C(c1ccnnc1)N1CCN(Cc2cccnc2)c2ncccc2C1`, the INHIBITION is listed as -39.9%. The result for `CC(C)(C)NC(=O)c1ccc(COCC(F)(F)F)o1` reads 14.2%; that for `Cn1cccc1C(=O)NC[C@]12COC[C@H]1CN(Cc1nccs1)C2`, -30.6%. The value for `CCN(CC)c1ncnc2c1CCN(c1ccc(C)nn1)CC2` was 52.1%.

Turning to `CC(C)N1CCC2(CC1)C(=O)N(CCN(C)C)c1ccccc12`, the INHIBITION was determined as 49.4%. The value for `O=c1c(NCCCO)c(N2CCN(c3ccccc3)CC2)c1=O` was 44.9%. `Cc1nn(C)cc1-c1ccnc(N(C)Cc2noc(C(C)C)n2)n1`: the INHIBITION is listed as -147%. The result for `CNc1cc(C(=O)N2CCC3(CC2)Nc2ccccc2NC3=O)ccn1` reads 57.6%; that for `Cc1cncc(C(=O)N2CC[C@@H]3[C@H]2CCC(=O)N3CCN(C)C)c1`, 29%. The value for `CCc1ccccc1OCCN(C)C(=O)CN1CCCC1` was 59.1%; that for `CCCSc1ncc(CN(C)CCN2CCCCC2)cn1` was 32.3%; that for `NC1CCN(c2nccn3c(=O)[nH]nc23)CC1` was 48.2%. The value for `O=C1[C@H]2CN(Cc3ccoc3)C[C@H]2CN1Cc1ccncc1` was 45.1%; that for `OCCCc1nncn1-c1cccc(C(F)(F)F)c1` was 33.4%; that for `Cc1cc(OC(F)F)c(C(=O)N2CCN(C3CC3)CC2)s1` was -3.47%. As for `N#Cc1ccc(CN2CCc3sccc3C2)c(F)c1`, the INHIBITION came to 4.95%. The value for `O=C([C@@H]1C[C@@H]2CCN(C3CCOCC3)C[C@H]2O1)N1CCOCC1` was -28%; that for `CCN1CCC2(C=C(C(=O)NC3CC3)c3ccccc32)CC1` was 12.4%. Take `Cc1ccc2c(n1)N(CCn1cccn1)CCN(S(C)(=O)=O)C2`: the INHIBITION is -73.5%. The value for `COCCn1cncc1-c1nc2c([nH]1)CC(C)(C)CNC2=O` was -27.6%; that for `CN1CCC2(COCc3cnc(N4CCOCC4)nc32)C1` (stereo not drawn) was 51.3%. The result for `COc1ccc(C2CCCN2c2ccc(C#N)cn2)c(OC)c1` (stereo not drawn) reads 37.7%; that for `CN1CCN(C(=O)C2CCN(c3cccnn3)CC2)CC1`, -9.32%; that for `Cc1cccnc1C(Nc1nccc(C2CCCC2)n1)C1CC1` (stereo not drawn), 0.164%.

With `O=C(NCCc1ccccn1)C1CC(=O)N(CC(F)(F)F)C1` (stereo not drawn), the INHIBITION is 2.3%. The value for `CN(C)C(=O)CN1CCC2(COCc3cnc(-c4ccccc4)nc32)C1` (stereo not drawn) was 91%. The result for `Cc1cccc(CNC2(CCO)CCOCC2)c1C` reads 27.3%. The value for `CC(=O)N1CCN(C(=O)Nc2ccc(Cl)cc2)[C@H]2CS(=O)(=O)C[C@H]21` was 12.6%; that for `CN(C)c1ncccc1CN1CCOC(C(=O)Nc2ccccc2)C1` (stereo not drawn) was 37.6%; that for `Cc1noc(C)c1-c1nc(C2CCCN(CCC(N)=O)C2)ccc1CO` (stereo not drawn) was -19%.

In the case of `Cc1cccc(NC(=O)CN(C)C(=O)c2ccc(-n3cccc3)nc2)n1`, the INHIBITION is given as 8.08%. As to `CN(C)CCO[C@@H]1CC[C@H]2[C@H]1OCCN2C(=O)c1ccc(F)cc1`, the INHIBITION is recorded as 42.1%. The result for `Cc1n[nH]cc1CNC(=O)Nc1cccc(OCC(F)(F)F)c1` reads 60.3%; that for `O=C(c1ccco1)N1C2CCC(O)(CC2)C1CN1CCOCC1` (stereo not drawn), 17.7%. The value for `Cc1noc(C)c1C(=O)N1CCC2(CCc3ccccc3C(=O)N2)C1` (stereo not drawn) was 9.925%; that for `CNC(=O)c1cc2c(nc1NCC(C)C)CCN(S(C)(=O)=O)CC2` was -26.1%. The result for `Cc1cnn(CCC(=O)N2CCCN(c3nc(C)cs3)CC2)c1` reads 17.4%.

With `CNC(=O)[C@@H]1CCO[C@@H]2CCN(Cc3ccsc3)C[C@H]21`, the INHIBITION worked out at 31.1%. The value for `CN(C(=O)CNC(=O)CC(C)(C)C)C1CCN(c2ccccn2)CC1` was -11.5%; that for `CN1CCN(C(=O)c2nc3c(o2)CN(C(=O)c2cccnc2)C3)CC1` was 50.1%. The value for `CC(C)(C)CC(=O)NC(C)(C(N)=O)c1cccc(Cl)c1` (stereo not drawn) was 74.5%; that for `O=C(O)c1ccccc1CN1CCC2(Cc3ccccc3CNC2=O)C1` (stereo not drawn) was 40%; that for `O=C(c1ccco1)N1CC[C@@H](N2CCOCC2)[C@@H]1Cc1ccncc1` was 24.1%. The value for `Cc1occc1C(=O)NCC(=O)NCCOc1cccc(Cl)c1` was -10.6%; that for `Cc1cccc(CNC(Cc2ccsc2)c2nc(C)c(C)s2)n1` (stereo not drawn) was 91.6%.

With `CN1C(=O)CCCC12CCCN(C(=O)c1cc(F)cc(F)c1)C2` (stereo not drawn), the INHIBITION was 33.4%. The value for `c1ccc(Cc2nc(CNC3CCOC4(CCOCC4)C3)no2)cc1` (stereo not drawn) was -40.7%; that for `Cc1ccc(CNC2CCN(CCc3ccncc3)CC2)cc1C` was 15.1%; that for `O=C(c1ccc(Cl)cc1)N1CCn2c(nn(-c3ccncc3)c2=O)C1` was 49.9%. The value for `COc1ccc2c(ccn2CCC(=O)Nc2n[nH]c(CC(C)C)n2)c1` was 46.7%. The result for `CC(C)C(NC(=O)Cc1ccccc1)C(=O)NCc1ccc(O)nc1` (stereo not drawn) reads 0.991%; that for `CCC1=NC2(CCC(C(=O)Nc3ccc(C)nc3)CC2)C(=O)N1C` (stereo not drawn), 64.3%; that for `COCCN1CCCCC12CC(=O)N(c1cccc(C#N)c1)C2` (stereo not drawn), 61.1%.

In the case of `CC(C)n1c(=O)c2ccccc2n(CCN2CCCCC2)c1=O`, the INHIBITION came to 3.19%. For the compound `CNC(=O)C1CN(Cc2cc(C)on2)CCN(C(C)=O)C1` (stereo not drawn), the INHIBITION is reported as -21.6%.

On to `O=C(NCc1cc[nH]n1)N1CCN(c2ncccn2)CC1`, for which the INHIBITION is 33.3%.

Take `Cc1ccc(C#N)c(N2CCC(c3nccn3Cc3cscn3)CC2)n1`: the INHIBITION came to 23.9%. In the case of `CSC(C)(C)CNC(=O)NC(c1nnc2n1CCC2)C(C)C` (stereo not drawn), the INHIBITION turned out to be 21.5%. The result for `Cc1ccc(NC2CCN(C(=O)c3ccc(F)cc3Cl)CC2)nn1` reads 56.4%.

Regarding `Cc1noc(C2CCN(C(=O)c3cccs3)CC2)n1`, the INHIBITION is given as 21%. Regarding `CCn1ccc(-c2cc(NCCCOc3ccccc3C)nc(C)n2)n1`, the INHIBITION is recorded as 82.4%. Consider `CNC(=O)c1cccc(C2CNCCN2C(=O)c2cccc(F)c2)c1` (stereo not drawn), for which the INHIBITION was 44.8%. The value for `O=C(NCCc1cnccn1)C1(N2CCCCC2)Cc2ccccc2C1` was 43.7%; that for `C[C@@H]1CN2C[C@H](O)CC2CN1Cc1ccc2nccnc2c1` (stereo partly drawn) was 28.5%.
